# What was measured:
# Test in all cases: SPOT peptide array binding signal intensity (averaged, normalized) (arbitrary units (background-subtracted, floor 0; scale differs between SH3 domains)); higher = stronger binding of the SH3 domain to the peptide
# SpBzz1-D2 = target: SpBzz1-D2
# In short: (§1)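 To measure binding, SH3 domains from four yeast species were fused to GST, expressed in E. coli BL21(DE3) and purified on glutathione Sepharose. Each domain was incubated at 10 μg/ml overnight at 4°C on cellulose membranes with synthetic 15-mer peptides whose cysteines were replaced by serines. Anti-GST antibody, an HRP anti-mouse secondary and luminol were used for detection, and images were quantified with Genespotter. Reported binding signal is normalized, background-subtracted spot intensity averaged over replicates, in arbitrary units that differ between domains.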
# SpCyk3 = target: SpCyk3
# In short: as §1
# SpHof1 = target: SpHof1
# In short: as §1
# SpHof1-2 = target: SpHof1-2
# In short: as §1
# SpHof1-3 = target: SpHof1-3
# In short: as §1
# SpHse1 = target: SpHse1
# In short: as §1
# SpLsb1 = target: SpLsb1
# In short: as §1
# SpLsb4 = target: SpLsb4
# In short: as §1
# SpMyo1 = target: SpMyo1
# In short: as §1
# SpNbp2 = target: SpNbp2
# In short: as §1
# SpPex13 = target: SpPex13
# In short: as §1
# SpRvs167 = target: SpRvs167
# In short: as §1
# SpSla1-D1-D2 = target: SpSla1-D1-D2
# In short: as §1
# SpSla1-D3 = target: SpSla1-D3
# In short: as §1
# AgAbp1 = target: AgAbp1
# In short: as §1
# AgBbc1 = target: AgBbc1
# In short: as §1
# AgBem1-D1 = target: AgBem1-D1
# In short: as §1
# AgBzz1-D1 = target: AgBzz1-D1
# In short: as §1
# AgBzz1-D2 = target: AgBzz1-D2
# In short: as §1
# AgCyk3 = target: AgCyk3
# In short: as §1
# AgFus1 = target: AgFus1
# In short: as §1
# AgHof1 = target: AgHof1
# In short: as §1
# AgHse1 = target: AgHse1
# In short: as §1
# AgLsb1 = target: AgLsb1
# In short: as §1
# AgLsb4 = target: AgLsb4
# In short: as §1
# AgMyo5 = target: AgMyo5
# In short: as §1
# AgNbp2 = target: AgNbp2
# In short: as §1
# AgRvs167 = target: AgRvs167
# In short: as §1
# AgSho1 = target: AgSho1
# In short: as §1
# AgSla1-D1-D2 = target: AgSla1-D1-D2
# In short: as §1
# AgSla1-D3 = target: AgSla1-D3
# In short: as §1
# CaAbp1-D1 = target: CaAbp1-D1
# In short: as §1
# CaAbp1-D2 = target: CaAbp1-D2
# In short: as §1
# CaBbc1 = target: CaBbc1
# In short: as §1
# CaBem1-D1 = target: CaBem1-D1
# In short: as §1
# CaBzz1-D1 = target: CaBzz1-D1
# In short: as §1
# CaBzz1-D2 = target: CaBzz1-D2
# In short: as §1
# CaCyk3 = target: CaCyk3
# In short: as §1
# CaFus1 = target: CaFus1
# In short: as §1
# CaHof1 = target: CaHof1
# In short: as §1
# CaHse1 = target: CaHse1
# In short: as §1
# CaLsb1 = target: CaLsb1
# In short: as §1
# CaLsb4 = target: CaLsb4
# In short: as §1
# CaMyo5 = target: CaMyo5
# In short: as §1
# CaNbp2 = target: CaNbp2
# In short: as §1
# CaRvs167 = target: CaRvs167
# In short: as §1
# CaRvs167-3 = target: CaRvs167-3
# In short: as §1
# CaSho1 = target: CaSho1
# In short: as §1
# CaSla1-D1-D2 = target: CaSla1-D1-D2
# In short: as §1
# CaSla1-D3 = target: CaSla1-D3
# In short: as §1
# ScAbp1 = target: ScAbp1
# In short: as §1
# ScBbc1 = target: ScBbc1
# In short: as §1
# ScBem1-D1 = target: ScBem1-D1
# In short: as §1
# ScBzz1-D1 = target: ScBzz1-D1
# In short: as §1
# ScBzz1-D2 = target: ScBzz1-D2
# In short: as §1
# ScCyk3 = target: ScCyk3
# In short: as §1
# ScFus1 = target: ScFus1
# In short: as §1
# ScHof1 = target: ScHof1
# In short: as §1
# ScHse1 = target: ScHse1
# In short: as §1
# ScLsb1 = target: ScLsb1
# In short: as §1
# ScLsb2 = target: ScLsb2
# In short: as §1
# ScLsb3 = target: ScLsb3
# In short: as §1
# ScLsb4 = target: ScLsb4
# In short: as §1
# ScMyo3 = target: ScMyo3
# In short: as §1
# ScMyo5 = target: ScMyo5
# In short: as §1
# ScNbp2 = target: ScNbp2
# In short: as §1
# ScPex13 = target: ScPex13
# In short: as §1
# ScRvs167 = target: ScRvs167
# In short: as §1
# ScSho1 = target: ScSho1
# In short: as §1
# ScSla1-D1-D2 = target: ScSla1-D1-D2
# In short: as §1
# ScSla1-D3 = target: ScSla1-D3
# In short: as §1
# SpAbp1-D1 = target: SpAbp1-D1
# In short: as §1
# SpBbc1 = target: SpBbc1
# In short: as §1
# SpBzz1-D1 = target: SpBzz1-D1
# In short: as §1
binder,measurement,setting,value
PPPPPPPPPPPLPQS,SPOT peptide array binding signal intensity,SpBzz1-D2,31.2
same,SPOT peptide array binding signal intensity,SpCyk3,1
same,SPOT peptide array binding signal intensity,SpHof1,≤ 0
same,SPOT peptide array binding signal intensity,SpHof1-2,≤ 0
same,SPOT peptide array binding signal intensity,SpHof1-3,≤ 0
same,SPOT peptide array binding signal intensity,SpHse1,21
same,SPOT peptide array binding signal intensity,SpLsb1,4.5
same,SPOT peptide array binding signal intensity,SpLsb4,31
same,SPOT peptide array binding signal intensity,SpMyo1,1470
same,SPOT peptide array binding signal intensity,SpNbp2,2
same,SPOT peptide array binding signal intensity,SpPex13,≤ 0
same,SPOT peptide array binding signal intensity,SpRvs167,124
same,SPOT peptide array binding signal intensity,SpSla1-D1-D2,1.5
same,SPOT peptide array binding signal intensity,SpSla1-D3,≤ 0
LEFRAILFIPKRAPF,SPOT peptide array binding signal intensity,AgAbp1,9
same,SPOT peptide array binding signal intensity,AgBbc1,11.8
same,SPOT peptide array binding signal intensity,AgBem1-D1,198
same,SPOT peptide array binding signal intensity,AgBzz1-D1,30.5
same,SPOT peptide array binding signal intensity,AgBzz1-D2,37
same,SPOT peptide array binding signal intensity,AgCyk3,4
same,SPOT peptide array binding signal intensity,AgFus1,2310
same,SPOT peptide array binding signal intensity,AgHof1,52.8
same,SPOT peptide array binding signal intensity,AgHse1,654
same,SPOT peptide array binding signal intensity,AgLsb1,1.5
same,SPOT peptide array binding signal intensity,AgLsb4,989
same,SPOT peptide array binding signal intensity,AgMyo5,≤ 0
same,SPOT peptide array binding signal intensity,AgNbp2,558
same,SPOT peptide array binding signal intensity,AgRvs167,8.17
same,SPOT peptide array binding signal intensity,AgSho1,850
same,SPOT peptide array binding signal intensity,AgSla1-D1-D2,14
same,SPOT peptide array binding signal intensity,AgSla1-D3,4.25
same,SPOT peptide array binding signal intensity,CaAbp1-D1,56
same,SPOT peptide array binding signal intensity,CaAbp1-D2,58
same,SPOT peptide array binding signal intensity,CaBbc1,68
same,SPOT peptide array binding signal intensity,CaBem1-D1,5
same,SPOT peptide array binding signal intensity,CaBzz1-D1,212
same,SPOT peptide array binding signal intensity,CaBzz1-D2,109
same,SPOT peptide array binding signal intensity,CaCyk3,16.5
same,SPOT peptide array binding signal intensity,CaFus1,5550
same,SPOT peptide array binding signal intensity,CaHof1,6
same,SPOT peptide array binding signal intensity,CaHse1,267
same,SPOT peptide array binding signal intensity,CaLsb1,19
same,SPOT peptide array binding signal intensity,CaLsb4,81
same,SPOT peptide array binding signal intensity,CaMyo5,13.2
same,SPOT peptide array binding signal intensity,CaNbp2,1090
same,SPOT peptide array binding signal intensity,CaRvs167,224
same,SPOT peptide array binding signal intensity,CaRvs167-3,268
same,SPOT peptide array binding signal intensity,CaSho1,2030
same,SPOT peptide array binding signal intensity,CaSla1-D1-D2,49
same,SPOT peptide array binding signal intensity,CaSla1-D3,249
same,SPOT peptide array binding signal intensity,ScAbp1,5
same,SPOT peptide array binding signal intensity,ScBbc1,0.25
same,SPOT peptide array binding signal intensity,ScBem1-D1,18
same,SPOT peptide array binding signal intensity,ScBzz1-D1,25.5
same,SPOT peptide array binding signal intensity,ScBzz1-D2,162
same,SPOT peptide array binding signal intensity,ScCyk3,35
same,SPOT peptide array binding signal intensity,ScFus1,3610
same,SPOT peptide array binding signal intensity,ScHof1,1
same,SPOT peptide array binding signal intensity,ScHse1,1790
same,SPOT peptide array binding signal intensity,ScLsb1,2
same,SPOT peptide array binding signal intensity,ScLsb2,≤ 0
same,SPOT peptide array binding signal intensity,ScLsb3,164
same,SPOT peptide array binding signal intensity,ScLsb4,11.5
same,SPOT peptide array binding signal intensity,ScMyo3,≤ 0
same,SPOT peptide array binding signal intensity,ScMyo5,4
same,SPOT peptide array binding signal intensity,ScNbp2,593
same,SPOT peptide array binding signal intensity,ScPex13,186
same,SPOT peptide array binding signal intensity,ScRvs167,29.2
same,SPOT peptide array binding signal intensity,ScSho1,3570
same,SPOT peptide array binding signal intensity,ScSla1-D1-D2,37.5
same,SPOT peptide array binding signal intensity,ScSla1-D3,94.5
same,SPOT peptide array binding signal intensity,SpAbp1-D1,30
same,SPOT peptide array binding signal intensity,SpBbc1,11.5
same,SPOT peptide array binding signal intensity,SpBzz1-D1,220
same,SPOT peptide array binding signal intensity,SpBzz1-D2,0.5
same,SPOT peptide array binding signal intensity,SpCyk3,10.5
same,SPOT peptide array binding signal intensity,SpHof1,61.5
same,SPOT peptide array binding signal intensity,SpHof1-2,29.5
same,SPOT peptide array binding signal intensity,SpHof1-3,418
same,SPOT peptide array binding signal intensity,SpHse1,1270
same,SPOT peptide array binding signal intensity,SpLsb1,≤ 0
same,SPOT peptide array binding signal intensity,SpLsb4,10
same,SPOT peptide array binding signal intensity,SpMyo1,11
same,SPOT peptide array binding signal intensity,SpNbp2,1170
same,SPOT peptide array binding signal intensity,SpPex13,127
same,SPOT peptide array binding signal intensity,SpRvs167,17.3
same,SPOT peptide array binding signal intensity,SpSla1-D1-D2,≤ 0
same,SPOT peptide array binding signal intensity,SpSla1-D3,66.5
VTHRLRISIPGITGR,SPOT peptide array binding signal intensity,AgAbp1,9
same,SPOT peptide array binding signal intensity,AgBbc1,193
same,SPOT peptide array binding signal intensity,AgBem1-D1,126
same,SPOT peptide array binding signal intensity,AgBzz1-D1,58
same,SPOT peptide array binding signal intensity,AgBzz1-D2,136
same,SPOT peptide array binding signal intensity,AgCyk3,25
same,SPOT peptide array binding signal intensity,AgFus1,1200
same,SPOT peptide array binding signal intensity,AgHof1,20.8
same,SPOT peptide array binding signal intensity,AgHse1,650
same,SPOT peptide array binding signal intensity,AgLsb1,4.5
same,SPOT peptide array binding signal intensity,AgLsb4,430
same,SPOT peptide array binding signal intensity,AgMyo5,1.75
same,SPOT peptide array binding signal intensity,AgNbp2,123
same,SPOT peptide array binding signal intensity,AgRvs167,20
same,SPOT peptide array binding signal intensity,AgSho1,146
same,SPOT peptide array binding signal intensity,AgSla1-D1-D2,88
same,SPOT peptide array binding signal intensity,AgSla1-D3,3
same,SPOT peptide array binding signal intensity,CaAbp1-D1,286
same,SPOT peptide array binding signal intensity,CaAbp1-D2,146
same,SPOT peptide array binding signal intensity,CaBbc1,234
same,SPOT peptide array binding signal intensity,CaBem1-D1,36
same,SPOT peptide array binding signal intensity,CaBzz1-D1,252
same,SPOT peptide array binding signal intensity,CaBzz1-D2,114
same,SPOT peptide array binding signal intensity,CaCyk3,39.5
same,SPOT peptide array binding signal intensity,CaFus1,1410
same,SPOT peptide array binding signal intensity,CaHof1,1.75
same,SPOT peptide array binding signal intensity,CaHse1,56.8
same,SPOT peptide array binding signal intensity,CaLsb1,1.25
same,SPOT peptide array binding signal intensity,CaLsb4,47.5
same,SPOT peptide array binding signal intensity,CaMyo5,34

# From the supplement of paper PMC4466140
